Test results as given in PubChem BioAssay (Tox21).
Inconclusive results are not listed. Calls of active or inactive are those of the source. Unless noted, calls follow the shape of the dose curve; as a rule, active = well fitted curve in the direction sought with a large enough effect in the repeat runs; inconclusive = weak or mixed curves; inactive = no such curve, though single readings can be large; an effect the other way counts as inactive or inconclusive.

Columns and labels:
[1] = qHTS assay to identify small molecule agonists of the sonic hedgehog signaling (Shh) pathway (AID 1259368; calls by dose curve;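 also: NIH/3T3-derived 3T3Gli1-Luc cells carrying a stable Gli1-driven firefly luciferase reporter; series mostly up to about 92 µM; nearly all actives have a fitted effect of over 15% in size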)
Outline: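 Luminescent signal was taken as a measure of Gli1-controlled luciferase expression in stably transfected NIH/3T3-derived cells that had been treated for 24 hr with compounds delivered in DMSO.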

[2] = target: Estrogen receptor beta (Homo sapiens) (UniProt Q92731); assay: qHTS assay to identify small molecule agonists of the estrogen receptor beta (ER-beta) signaling pathway (AID 1259377; active = well fitted activation curve with a large enough effect in the signal ratio in the repeat runs, not every such curve was filed as active; the % refers to the signal ratio)
Estrogen receptor beta (Homo sapiens), sequence (Q92731 whole entry, looked up): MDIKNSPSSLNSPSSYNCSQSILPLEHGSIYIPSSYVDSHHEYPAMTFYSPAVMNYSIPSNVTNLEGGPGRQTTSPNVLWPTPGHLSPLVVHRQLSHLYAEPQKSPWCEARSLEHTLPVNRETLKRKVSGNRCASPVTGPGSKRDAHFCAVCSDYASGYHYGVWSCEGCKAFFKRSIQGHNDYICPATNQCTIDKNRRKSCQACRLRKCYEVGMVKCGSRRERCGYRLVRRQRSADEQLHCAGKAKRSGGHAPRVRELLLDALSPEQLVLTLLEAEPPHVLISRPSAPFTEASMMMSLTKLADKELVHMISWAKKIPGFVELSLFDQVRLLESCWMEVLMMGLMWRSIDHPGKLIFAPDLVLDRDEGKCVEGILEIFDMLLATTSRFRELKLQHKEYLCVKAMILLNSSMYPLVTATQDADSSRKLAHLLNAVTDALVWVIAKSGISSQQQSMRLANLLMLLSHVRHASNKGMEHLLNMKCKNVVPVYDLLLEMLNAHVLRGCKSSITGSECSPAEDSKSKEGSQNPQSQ
Outline: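 Beta-lactamase reporter readout: fluorescence of LiveBLAzer B/G FRET substrate after 2 h at room temperature, following 16 h compound treatment of ER-beta-UAS-bla HEK293T cells at 37C in 2% charcoal-stripped FBS medium.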

[3] = target: Estrogen receptor beta (Homo sapiens) (UniProt Q92731); assay: qHTS assay to identify small molecule antagonists of the estrogen receptor beta (ER-beta) signaling pathway (AID 1259378; active = well fitted inhibition curve with a large enough effect in the signal ratio in the repeat runs, not every such curve was filed as active; the % refers to the signal ratio)
Outline: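 ER-beta-UAS-bla HEK293T (GripTite) cells in 2% charcoal-stripped FBS medium were preincubated 6 hr at 37C, dosed with compound, then stimulated with 1 nM E2 (final) for 16 hr; beta-lactamase reporter read by B/G FRET fluorescence after 2 hr substrate loading.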

[4] = qHTS assay to identify small molecule agonists of the androgen receptor (AR) signaling pathway in the presence of an antagonist - cell viability counter screen (AID 1259379);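 also: MDA-kb2 human breast cancer cells carrying an MMTV luciferase reporter; series mostly up to about 92 µM; nearly all actives have a fitted effect of over 25% in size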
Outline: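 In MDA-kb2 cells (human breast carcinoma, MMTV-luciferase), compounds at 15 concentrations plus 3.0uM nilutamide; 16 hr, 37C, 0% CO2; CellTiter-Fluor fluorescence read for viability.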

[5] = qHTS assay to identify small molecule agonists of the estrogen receptor beta (ER-beta) signaling pathway - cell viability counter screen (AID 1259380); also: nearly all actives have a fitted effect of over 30% in size
Outline: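 Viability of ER-beta-UAS-bla HEK293T cells was determined by CellTiter-Glo luminescence following 16 hr treatment with test compounds at 37C.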

[6] = target: Androgen receptor (Homo sapiens) (UniProt P10275); assay: qHTS assay to identify small molecule agonists of the androgen receptor (AR) signaling pathway in the presence of an antagonist (AID 1259381; calls by dose curve; also: nearly all actives have a fitted effect of over 15% in size)
Androgen receptor (Homo sapiens), sequence (P10275 whole entry, looked up): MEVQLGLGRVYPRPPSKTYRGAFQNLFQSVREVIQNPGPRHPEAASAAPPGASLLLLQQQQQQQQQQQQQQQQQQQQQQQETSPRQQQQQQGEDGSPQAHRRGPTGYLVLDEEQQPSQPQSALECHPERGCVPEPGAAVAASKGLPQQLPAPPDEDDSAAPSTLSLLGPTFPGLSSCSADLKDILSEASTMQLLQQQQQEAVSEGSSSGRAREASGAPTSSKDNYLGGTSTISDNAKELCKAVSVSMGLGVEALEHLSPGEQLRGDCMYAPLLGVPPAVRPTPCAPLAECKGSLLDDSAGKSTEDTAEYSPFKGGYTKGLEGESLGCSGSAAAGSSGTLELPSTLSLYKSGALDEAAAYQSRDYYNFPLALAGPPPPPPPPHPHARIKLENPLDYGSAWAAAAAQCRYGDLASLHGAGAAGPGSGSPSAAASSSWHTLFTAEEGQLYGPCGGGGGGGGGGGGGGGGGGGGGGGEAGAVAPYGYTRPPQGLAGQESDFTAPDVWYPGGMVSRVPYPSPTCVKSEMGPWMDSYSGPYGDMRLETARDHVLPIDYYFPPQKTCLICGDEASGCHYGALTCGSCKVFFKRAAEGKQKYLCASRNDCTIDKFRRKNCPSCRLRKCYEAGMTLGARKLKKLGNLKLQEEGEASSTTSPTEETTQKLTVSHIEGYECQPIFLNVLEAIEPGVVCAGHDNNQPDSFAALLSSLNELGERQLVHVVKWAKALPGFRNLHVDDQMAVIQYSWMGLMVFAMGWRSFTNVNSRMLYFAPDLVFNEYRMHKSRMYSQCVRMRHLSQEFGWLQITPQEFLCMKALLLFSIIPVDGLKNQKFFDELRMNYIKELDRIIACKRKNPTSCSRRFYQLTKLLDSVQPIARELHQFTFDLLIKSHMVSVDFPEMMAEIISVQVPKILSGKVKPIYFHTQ
Outline: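 Here, 15-concentration compound series were pin-transferred onto MDA-kb2 MMTV-luciferase cells already dosed with nilutamide (3.0uM final). After 16hr at 37C, ONE-Glo was added and luminescence read 30min later at room temperature.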

[7] = qHTS assay to identify small molecule antagonists of the estrogen receptor beta (ER-beta) signaling pathway - cell viability counter screen (AID 1259382); also: series mostly up to about 92 µM; nearly all actives have a fitted effect of over 55% in size
Outline: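 Tox21 10K library tested in qHTS format on ER-beta-bla HEK293T cells stimulated with 1nM E2; 16 hr treatment at 37C. Same-well CellTiter-Glo luminescence served as the cell viability measure.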

[8] = target: Estrogen receptor (Homo sapiens) (UniProt P03372); assay: qHTS assay to identify small molecule agonists of the estrogen receptor alpha (ER-alpha) signaling pathway in the presence of an antagonist (AID 1259383; calls by dose curve; also: top concentration of the series differs between compounds; nearly all actives have a fitted effect of over 15% in size)
Estrogen receptor (Homo sapiens), sequence (P03372 whole entry, looked up): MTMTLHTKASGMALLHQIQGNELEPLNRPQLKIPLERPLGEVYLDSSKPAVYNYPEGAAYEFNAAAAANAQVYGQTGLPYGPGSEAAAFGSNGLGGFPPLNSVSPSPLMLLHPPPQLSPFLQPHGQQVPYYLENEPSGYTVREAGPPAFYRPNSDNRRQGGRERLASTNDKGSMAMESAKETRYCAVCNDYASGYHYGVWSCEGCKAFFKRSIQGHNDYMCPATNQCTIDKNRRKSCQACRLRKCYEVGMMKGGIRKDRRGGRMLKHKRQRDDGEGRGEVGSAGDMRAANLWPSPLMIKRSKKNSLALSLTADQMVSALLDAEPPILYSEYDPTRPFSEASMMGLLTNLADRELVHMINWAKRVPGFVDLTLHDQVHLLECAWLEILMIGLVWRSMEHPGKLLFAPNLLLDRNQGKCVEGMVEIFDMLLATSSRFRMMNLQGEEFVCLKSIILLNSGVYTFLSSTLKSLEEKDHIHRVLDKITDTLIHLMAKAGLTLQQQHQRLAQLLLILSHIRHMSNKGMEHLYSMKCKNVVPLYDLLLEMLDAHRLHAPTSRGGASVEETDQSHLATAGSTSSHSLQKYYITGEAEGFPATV
Outline: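 In VM7Luc4E2 cells, 4,000 per well, compounds at 15 concentrations were co-incubated 22hr at 37C with 10.0nM final ICI-182,780. Luminescence from the stably transfected 4×ERE-luciferase reporter was recorded 30min after ONE-Glo addition.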

[9] = qHTS assay to identify small molecule agonists or antagonists of the thyroid stimulating hormone receptor (TSHR) signaling pathway - wild type cell line counter screen (AID 1259384; calls by dose curve)
Outline: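 Wild-type HEK293 cells were plated 18 h at 37 C/5% CO2, pin-dosed with compound plus Ro20-1724 medium, held 30 min at room temperature, then given cAMP-d2 and anti-cAMP-cryptate; fluorescence was read after 1 h. Fifteen concentrations, triplicate.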

[10] = target: Thyrotropin receptor (Homo sapiens) (UniProt P16473); assay: qHTS assay to identify small molecule antagonists of the thyroid stimulating hormone receptor (TSHR) signaling pathway (AID 1259385; calls by dose curve; also: nearly all actives have a fitted effect of over 20% in size)
Thyrotropin receptor (Homo sapiens), sequence (P16473 whole entry, looked up): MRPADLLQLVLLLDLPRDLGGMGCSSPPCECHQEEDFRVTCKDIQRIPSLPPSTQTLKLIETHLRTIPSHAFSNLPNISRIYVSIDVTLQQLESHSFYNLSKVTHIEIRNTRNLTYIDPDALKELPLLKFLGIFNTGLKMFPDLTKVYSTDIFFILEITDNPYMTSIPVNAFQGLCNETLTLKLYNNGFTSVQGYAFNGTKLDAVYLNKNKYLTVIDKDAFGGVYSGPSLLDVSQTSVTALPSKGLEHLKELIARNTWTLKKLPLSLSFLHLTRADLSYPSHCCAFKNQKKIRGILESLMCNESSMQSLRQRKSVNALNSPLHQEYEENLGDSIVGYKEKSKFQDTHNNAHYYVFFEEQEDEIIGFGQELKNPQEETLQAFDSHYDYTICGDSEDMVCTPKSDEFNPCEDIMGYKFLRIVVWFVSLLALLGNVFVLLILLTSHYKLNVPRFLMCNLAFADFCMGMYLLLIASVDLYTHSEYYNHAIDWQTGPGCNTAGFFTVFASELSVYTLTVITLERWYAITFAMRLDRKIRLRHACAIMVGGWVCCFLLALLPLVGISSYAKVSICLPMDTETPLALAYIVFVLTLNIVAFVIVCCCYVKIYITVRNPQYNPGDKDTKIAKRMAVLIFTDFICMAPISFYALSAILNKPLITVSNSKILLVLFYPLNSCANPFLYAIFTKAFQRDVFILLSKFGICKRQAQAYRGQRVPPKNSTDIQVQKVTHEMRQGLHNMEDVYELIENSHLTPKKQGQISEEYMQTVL
Outline: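 TSHR-HEK293 cells were plated and held 18 h at 37C/5% CO2, then given compound plus Ro20-1724 and stimulated with TSH at 1.5 ng/mL final. After 30 min at room temperature, cAMP was detected with cAMP-d2/anti-cAMP-cryptate (1 h) by fluorescence.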

[11] = qHTS assay to identify small molecule agonists of the estrogen receptor alpha (ER-alpha) signaling pathway in the presence of an antagonist - cell viability counter screen (AID 1259386);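 also: series mostly up to about 92 µM; cells exposed to compounds for 22 h at 37 °C before the viability read; nearly all actives have a fitted effect of over 30% in size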
Outline: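 Fluorescent CellTiter-Fluor viability signal from VM7Luc4E2 cells, with the reagent added during the final hour of a 22hr compound exposure at 37C in the presence of 10.0nM ICI-182,780.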

[12] = target: Progesterone receptor (Homo sapiens) (UniProt P06401); assay: qHTS assay to identify small molecule antagonists of the progesterone receptor (PR) signaling pathway (AID 1346795; active = well fitted inhibition curve with a large enough effect in the signal ratio in the repeat runs, not every such curve was filed as active; the % refers to the signal ratio)
Progesterone receptor (Homo sapiens), sequence (P06401 whole entry, looked up): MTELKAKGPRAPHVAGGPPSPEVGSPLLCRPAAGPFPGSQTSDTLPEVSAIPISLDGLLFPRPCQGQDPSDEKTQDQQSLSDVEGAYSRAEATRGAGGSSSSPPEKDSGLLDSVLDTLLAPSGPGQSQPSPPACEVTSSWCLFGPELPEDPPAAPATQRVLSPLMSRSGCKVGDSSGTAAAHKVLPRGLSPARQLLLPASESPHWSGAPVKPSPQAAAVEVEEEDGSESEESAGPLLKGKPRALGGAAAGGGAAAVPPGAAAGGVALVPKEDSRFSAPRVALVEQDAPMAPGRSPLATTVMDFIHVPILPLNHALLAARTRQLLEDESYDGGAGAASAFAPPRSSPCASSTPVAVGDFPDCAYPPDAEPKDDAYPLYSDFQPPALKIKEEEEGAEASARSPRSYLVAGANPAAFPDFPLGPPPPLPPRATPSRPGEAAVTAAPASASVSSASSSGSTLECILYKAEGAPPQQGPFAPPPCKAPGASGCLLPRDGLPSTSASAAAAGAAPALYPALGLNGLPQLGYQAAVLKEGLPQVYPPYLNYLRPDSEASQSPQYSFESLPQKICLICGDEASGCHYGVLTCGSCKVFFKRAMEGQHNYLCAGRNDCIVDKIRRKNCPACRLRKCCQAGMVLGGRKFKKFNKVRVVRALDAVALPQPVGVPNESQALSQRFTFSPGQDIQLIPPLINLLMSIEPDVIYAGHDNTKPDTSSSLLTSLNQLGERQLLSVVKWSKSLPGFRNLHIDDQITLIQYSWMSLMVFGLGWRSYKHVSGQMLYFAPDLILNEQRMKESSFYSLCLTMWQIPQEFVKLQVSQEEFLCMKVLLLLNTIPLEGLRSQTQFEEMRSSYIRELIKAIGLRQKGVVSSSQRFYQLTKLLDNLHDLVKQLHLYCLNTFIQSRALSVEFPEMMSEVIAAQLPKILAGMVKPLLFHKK
Outline: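 Beta-lactamase reporter, HEK293T PR-UAS-bla line; 2% charcoal-stripped FBS; 6 hr pre-incubation, 37C/5% CO2. Compound + R5020 1 nM final, 16 hr. LiveBLAzer B/G FRET substrate, 2 hr RT; fluorescence intensity read.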

[13] = qHTS assay to identify small molecule antagonists of the progesterone receptor (PR) signaling pathway - cell viability counter screen (AID 1346798); also: series mostly up to about 92 µM; nearly all actives have a fitted effect of over 50% in size
Outline: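 Luminescence readout (CellTiter-Glo, 30 min, RT) of viability in PR-UAS-bla HEK293T cells exposed to compound and R5020 agonist for 16 hr at 37C, 5% CO2; run in the same wells as the beta-lactamase reporter read.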

[14] = qHTS assay to identify small molecule antagonists of the TGF-beta/Smad signaling pathway - cell viability counter screen (AID 1346824); also: nearly all actives have a fitted effect of over 50% in size
Outline: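 SBE-bla HEK 293T cells were plated overnight at 37 C, then given compounds in DMSO plus TGF-beta1 (added as 0.25 ng/mL solution) for 5 hr. After the bla read, CellTiter-Glo was added to the same wells and luminescence read after 30 min at room temperature.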

[15] = qHTS assay to identify small molecule agonists of the TGF-beta/Smad signaling pathway - cell viability counter screen (AID 1346829); also: top concentration of the series differs between compounds; nearly all actives have a fitted effect of over 45% in size
Outline: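 Same-well cytotoxicity: CellTiter-Glo added after the 2 hr room-temperature beta-lactamase substrate step, luminescence measured 30 min later; cells had 5 hr of compound at 37 C.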

[16] = qHTS assay to identify small molecule agonists of the TGF-beta/Smad signaling pathway (AID 1346859; active = well fitted activation curve with a large enough effect in the signal ratio in the repeat runs, not every such curve was filed as active; the % refers to the signal ratio; also: series mostly up to about 77 µM)
Outline: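 Read-out: fluorescence at 460 and 530 nm (405 nm excitation) after a 2 hr room-temperature incubation with beta-lactamase FRET substrate. SBE-bla HEK 293T cells had been treated with test compounds for 5 hr at 37 C.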

[17] = qHTS assay to identify small molecule agonists of the progesterone receptor (PR) signaling pathway - cell viability counter screen (AID 1346799; calls by dose curve; also: nearly all actives have a fitted effect of over 45% in size)
Outline: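 HEK293T PR-UAS-bla, 3,000 cells/well, 2% charcoal-stripped FBS; 6 h settle, compound 16 h at 37C/5% CO2; LiveBLAzer 2 h RT, then CellTiter-Glo 30 min RT, luminescence read.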

[18] = target: Progesterone receptor (Homo sapiens) (UniProt P06401); assay: qHTS assay to identify small molecule agonists of the progesterone receptor (PR) signaling pathway (AID 1346784; calls by dose curve; also: nearly all actives have a fitted effect of over 30% in size)
Outline: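 HEK 293T PR-UAS-bla reporter cells, 2% charcoal-stripped FBS; 6 hr settle at 37C/5% CO2, compound (DMSO) 16 hr, LiveBLAzer B/G FRET substrate 2 hr RT, fluorescence intensity read.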

[19] = target: Thyrotropin-releasing hormone receptor (Homo sapiens) (UniProt P34981); assay: qHTS assay to identify small molecule antagonists of the thyrotropin-releasing hormone receptor (TRHR) signaling pathway (AID 1346877; active = well fitted inhibition curve with a large enough effect in the repeat runs, not every such curve was filed as active; also: series mostly up to about 51 µM)
Thyrotropin-releasing hormone receptor (Homo sapiens), sequence (P34981 whole entry, looked up): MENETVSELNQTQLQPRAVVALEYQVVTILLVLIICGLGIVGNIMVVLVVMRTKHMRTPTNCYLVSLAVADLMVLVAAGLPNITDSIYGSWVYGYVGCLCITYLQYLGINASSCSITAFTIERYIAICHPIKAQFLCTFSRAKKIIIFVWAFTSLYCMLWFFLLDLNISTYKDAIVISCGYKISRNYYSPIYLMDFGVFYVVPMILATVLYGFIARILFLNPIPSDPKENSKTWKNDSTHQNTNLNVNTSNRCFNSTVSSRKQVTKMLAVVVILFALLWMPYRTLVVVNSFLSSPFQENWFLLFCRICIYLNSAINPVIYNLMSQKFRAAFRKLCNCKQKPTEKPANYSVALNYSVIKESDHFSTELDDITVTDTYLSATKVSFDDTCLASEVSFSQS
Outline: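 In this cell-based calcium flux format, HEK293 cells expressing TRHR received test compound for 5 min before the agonist TRH (1 nM final). Dye loading lasted 2 h at 37 °C.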
% is scaled to controls: 0 for no effect and ±100 for the full control effect.

CCCCCCOC(=O)CC(CC(=O)OCCCCCC)(OC(=O)CCC)C(=O)OCCCCCC
inactive: Potency [1] | outcome [2] | Potency [3] | Potency [4] | Potency [5] | Potency [6] | Potency [7] | Potency [8] | outcome [9] | Potency [10] | outcome [11] | Potency [12] | Potency [13] | outcome [14] | outcome [15] | outcome [16]

COC(=O)CCCC(=O)O
inactive: Potency [1] | outcome [2] | Potency [3] | Potency [4] | Potency [5] | Potency [7] | Potency [8] | outcome [9] | Potency [10] | Potency [13] | Potency [17] | outcome [14] | outcome [15] | outcome [16]

NC(=S)Nc1cccc2ccccc12
inactive: activity change [1] -0.099% [at 8.39 µM, stronger effect = higher value] | activation [2] -0.309% [at 8.39 µM] | activity, negative = inhibition [3] -5.64% [at 8.39 µM] | activity change, negative = cytotoxicity [4] -0.514% [at 8.39 µM] | activity change, negative = cytotoxicity [5] -0.0461% [at 8.39 µM] | activity change, negative = cytotoxicity [7] 8.83% [at 8.39 µM] | cAMP activity change [9] 4.82% [at 8.39 µM] | activity change, negative = inhibition [10] 2.83% [at 8.39 µM] | activity change, negative = cytotoxicity [11] 0.0918% [at 8.39 µM] | activation [18] -0.12% [at 8.39 µM] | activity change, negative = cytotoxicity [13] -13.4% [at 8.39 µM] | activity change, negative = cytotoxicity [17] -0.848% [at 8.39 µM] | viability change, negative = cytotoxic [14] 11.5% [at 6.97 µM] | activity change, negative = cytotoxicity [15] -4.69% [at 6.97 µM] | activation [16] -0.913% [at 6.97 µM] | activity, negative = inhibition [19] -0.447% [at 4.65 µM]

Nc1ccn(C2CO[C@H](CO)O2)c(=O)n1 (stereo not given in full)
inactive: Potency [1] | outcome [2] | Potency [3] | Potency [4] | Potency [5] | Potency [7] | Potency [8] | outcome [9] | Potency [10] | outcome [11] | Potency [18] | Potency [12] | Potency [13] | Potency [17] | outcome [14] | outcome [15] | outcome [16]

NCC[C@H](O)C(=O)N[C@@H]1C[C@H](N)[C@@H](O[C@H]2O[C@H](CN)[C@@H](O)[C@H](O)[C@H]2O)[C@H](O)[C@H]1O[C@H]1O[C@H](CO)[C@@H](O)[C@H](N)[C@H]1O
inactive: activity change [1] 0.203% [at 0.349 µM, stronger effect = higher value] | activation [2] 0.597% [at 0.348 µM] | activity, negative = inhibition [3] -5.02% [at 0.349 µM] | activity change, negative = cytotoxicity [4] 1.61% [at 0.35 µM] | activity change, negative = cytotoxicity [5] 1.09% [at 0.349 µM] | activation [6] 0.148% [at 0.349 µM] | activity change, negative = cytotoxicity [7] 1.11% [at 0.349 µM] | activation [8] 1.1% [at 0.349 µM] | cAMP activity change [9] -0.997% [at 0.349 µM] | activity change, negative = inhibition [10] 0.0742% [at 0.349 µM] | activity change, negative = cytotoxicity [11] 0.765% [at 0.349 µM] | activation [18] 0.26% [at 0.349 µM] | activity change, negative = inhibition [12] 2.43% [at 0.348 µM] | activity change, negative = cytotoxicity [13] 0.454% [at 0.348 µM] | activity change, negative = cytotoxicity [17] 8.45% [at 0.349 µM] | viability change, negative = cytotoxic [14] -7.43% [at 0.29 µM] | activity change, negative = cytotoxicity [15] -7.72% [at 0.29 µM] | activation [16] 5.03% [at 0.29 µM] | activity, negative = inhibition [19] 2.62% [at 0.194 µM]

O=C(CCOCCOCCOCCOCCC(=O)Nc1c(I)cc(I)c(C(=O)O)c1I)Nc1c(I)cc(I)c(C(=O)O)c1I
inactive: Potency [1] | outcome [2] | Potency [3] | Potency [4] | Potency [5] | Potency [6] | Potency [7] | Potency [8] | outcome [9] | Potency [10] | outcome [11] | Potency [18] | Potency [12] | Potency [13] | Potency [17] | outcome [14] | outcome [15] | outcome [16]

CCn1cc(C(=O)O)c(=O)c2cc(F)c(N3CCN(C)CC3)cc21
inactive: activity change [1] -0.335% [at 18.9 µM, stronger effect = higher value] | activation [2] 2.22% [at 19 µM] | activity change, negative = cytotoxicity [4] 3.8% [at 19 µM] | activity change, negative = cytotoxicity [5] 5.67% [at 19 µM] | activity change, negative = cytotoxicity [7] 0.879% [at 19 µM] | activation [8] 1.75% [at 19 µM] | cAMP activity change [9] -4.11% [at 18.9 µM] | activity change, negative = inhibition [10] 0.775% [at 19 µM] | activity change, negative = cytotoxicity [11] 0.853% [at 19 µM] | activation [18] -0.0581% [at 19 µM] | activity change, negative = cytotoxicity [13] 0.0653% [at 18.9 µM] | activity change, negative = cytotoxicity [17] -1.41% [at 19 µM] | viability change, negative = cytotoxic [14] 3.51% [at 15.8 µM] | activation [16] 0.23% [at 15.8 µM] | activity, negative = inhibition [19] 2.2% [at 10.5 µM]

NC(=O)c1ncn([C@@H]2O[C@H](CO)[C@@H](O)[C@H]2O)c1O
inactive: Potency [1] | outcome [2] | Potency [3] | Potency [4] | Potency [5] | Potency [7] | Potency [8] | outcome [9] | Potency [10] | Potency [18] | Potency [13] | Potency [17] | outcome [14] | outcome [15] | outcome [16]
